# In all, about 54,000 sequences went through this assay and about 2,800 (5.2%) were called active. Cut-off read from the data, not from the text of the source: active = GI50 up to about 1.1 µM and inactive = higher. The entries come from a sample that favours actives as a whole. Potency and affinity values are given separately.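 All cell lines were grown in 96-well plates and treated with compound for 48 hours. At the GI50, growth is halved.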
# Test system: NCI-H226
# Test: NCI tumour cell line growth inhibition, 48 h
row,Substance,GI50 [nM]
1,"TRIBUTYLCHLOROSTANNANE, CHEMBL1088186",210

# — ChEMBL document CHEMBL1201862, “PubChem BioAssay data set” (2004)
